Here are results for 7 compounds from PubChem BioAssay (NCATS).

Test [1] can be described thus: U-118MG Cancer Cell Toxicity qHTS against the NCATS CANVASS Library (AID 1347351). Further: potency means the concentration at half of the fitted maximal effect. An outline of the steps: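 1000 cells/well seeded and rested 4 h at 37 °C before pin transfer of compounds in an 11-pnt series. Exposure 72 h at 37 °C/5% CO2; viability by CellTiter-Glo luminescence after 15 min at room temperature.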
A short description of test [2]: HPAF-II 24hr Apoptosis Induction qHTS against the NCATS CANVASS Library (AID 1347356). An outline of the steps:
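Apoptosis induction in HPAF-II pancreatic cancer cells is measured as caspase-3/7 luminescence after a 24-hour exposure to compounds.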

Test [3] in a line: HEK293 18hr Apoptosis Induction qHTS against the NCATS CANVASS Library (AID 1347357). In a few lines: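 Natural products applied to HEK293 for 18 hr; Caspase-Glo 3/7 readout.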
Test [4] can be described thus: HPAF-II 18hr Apoptosis Induction qHTS against the NCATS CANVASS Library (AID 1347360). In a few lines: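 Luminescent DEVD-substrate signal, proportional to caspase activity, is measured in HPAF-II cells after 18-hour treatment across a concentration series; doxorubicin serves as control.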
The nature of test [5]: HEK293 12hr Apoptosis Induction qHTS against the NCATS CANVASS Library (AID 1347361). An outline of the steps: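 Luminescent caspase-3/7 signal, proportional to enzyme activity, was recorded from HEK293 cultures in DMEM + 10% FBS treated for 12 hours with titrated natural products (11 points). Doxorubicin (0.1nM - 4uM) served as control.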
Test [6] relates to NAD(P)H diaphorase (Clostridium kluyveri). In words: Diaphorse counterscreen qHTS: Assay Interference Panel against the NCATS CANVASS Library (AID 1347362). In a few lines:
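Clostridium kluyveri diaphorase in PBS + 0.01% Tween-20 preincubated 15 min with compounds. Resazurin and NADH then added for 5 min at room temperature in the dark; resorufin fluorescence read (ex 525, em 598).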

A short description of test [7]: KB-3-1 Cancer Cell Toxicity qHTS against the NCATS CANVASS Library (AID 1347366). Further: nearly all actives have a fitted effect of over 75% in size. Further: potency means the concentration at half of the fitted maximal effect. In a few lines:
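Cytotoxicity toward KB-3-1 cells (500/well, DMEM + 10% FBS) was scored by CellTiter-Glo luminescence following 72 hr exposure at 37C, with bortezomib titrated as control.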

Test [8] can be described thus: MCF7 Cancer Cell Toxicity qHTS against the NCATS CANVASS Library (AID 1347369). An outline of the steps: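 This 72 hr qHTS scored MCF7 viability by CellTiterGlo luminescence, with 500 cells/well; bortezomib titration ran as control.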
Test [9] is described as follows: qHTS for ATAD5 Antagonist screened against the NCATS CANVASS Library (AID 1347370). Further: nearly all actives have a fitted effect of over 65% in size. Further: potency means the concentration at half of the fitted maximal effect. An outline of the steps: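 HEK293T cells with a stably integrated ATAD5-controlled luciferase reporter were exposed to compounds (11-pt) alongside 10 uM 5-fluorouridine as ATAD5 stabilizer for 16hr at 37C. Viability was read by CellTiter-Fluor fluorescence, then ATAD5 by luminescence.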

Test [10] is described as follows: J3T Cancer Cell Toxicity qHTS against the NCATS CANVASS Library (AID 1347371). Further: potency means the concentration at half of the fitted maximal effect. An outline of the steps: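 Viability of the J3T glioma line from dog is scored by ATP luminescence after a 72 hr incubation with natural products.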
Test [11] deals with Nuclear receptor subfamily 1 group I member 3 (Homo sapiens) (UniProt Q14994). In words: qHTS for Constitutive Androstane Receptor (CAR) Antagonist screened against the NCATS CANVASS Library (AID 1347372). Further: potency means the concentration at half of the fitted maximal effect. An outline of the steps:
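HepG2 cells stably carrying hCAR and CYP2B6-2.2kb luciferase reporter, 2500 cells/well, compound with 50 nM CITCO agonist for 24hr at 37C. ONE-Glo luminescence measured CAR activity; CellTiter-Fluor read viability.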

For test [12] the target is unchanged. Put plainly: qHTS for Constitutive Androstane Receptor (CAR) Agonist screened against the NCATS CANVASS Library (AID 1347373).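 Further: every well also contained 1.5 µM PK11195 alongside the test compound.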 In a few lines: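 CAR agonism is scored as CYP2B6-promoter luciferase induction in a double-stable transfected HepG2 line, where 1.5uM PK11195 is included in each well. Compounds were tested over a 24hr exposure.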
The nature of test [13]: 10-beta competent E. coli microbial cell viability qHTS against the NCATS CANVASS Library (AID 1347376). Further: series mostly up to about 46 µM. In a few lines: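 Cytotoxicity toward competent E. coli is scored from cellular ATP content via BacTiter-Glo luminescence following overnight compound exposure at 37C, 5% CO2.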
The nature of test [14]: qHTS for H2AX Agonists against the NCATS CANVASS Library (AID 1347378).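 Further: phospho-H2AX S139 level in CHO-K1 lysates by TR-FRET emission ratio.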 An outline of the steps:
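Signal is the 665/620 nm emission ratio from europium cryptate and d2 antibody pair, rising with S139-phosphorylated H2AX. CHO-K1 cells saw test agents for 3 hr at 37C; detection ran 24 hr at room temperature.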

A short description of test [15]: qHTS for Inflammasome Signaling Inhibitors: IL-1-beta AlphaLISA screen against the NCATS CANVASS Library (AID 1347379).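 Further: human THP-1 cells primed with LPS then triggered with ATP.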 An outline of the steps:
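Human THP-1 cells were pretreated 1 hr at 37 °C with compounds (up to 57.5 uM final), then stimulated with LPS (250 ng/mL final) and ATP (1.25 mM final). Secreted IL-1B was read by AlphaLISA after 16 hr.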

Test [16] in a line: Cytotoxicity qHTS for assessment of Hepg2 cells membrane integrity screened against the NCATS CANVASS Library (AID 1347387). An outline of the steps:
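Fluorescence proportional to lysed-cell number, from LDH leaking out of HepG2 cells exposed 5 hr at 37C to 0.59 nM - 46 uM compound (11-point qHTS), is measured after 10 min with CytoTox-ONE.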

Test [17] in a line: Vero-766 cells viability qHTS against the NCATS CANVASS Library: Counterscreen for Zika virus inhibition assay (AID 1347394). Further: nearly all actives have a fitted effect of over 60% in size. Further: potency means the concentration at half of the fitted maximal effect. An outline of the steps:
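Counterscreen for toxicity: Vero 766 cells exposed 72 h to an 11-point compound series, viability by CellTiter-Glo.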

Test [18] can be described thus: Viability qHTS for inhibitors of the SERCaMP assay screened against the NCATS CANVASS Library (AID 1347400). Further: nearly all actives have a fitted effect of over 70% in size. Further: potency means the concentration at half of the fitted maximal effect. An outline of the steps:
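Cytotoxicity counter-screen: ATP content (CellTiter-Glo luminescence) of SH-SY5Y-GLuc SERCaMP MJH297 cells after 48 h at 37C with compounds in an 11-point qHTS series.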

Test [19] in a line: Redox Reaction Profiling qHTS: Assay Interference Panel against the NCATS CANVASS Library (AID 1347401). Further: potency means the concentration at half of the fitted maximal effect. In a few lines: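 Compounds in 11-point series incubated with 5 uM resazurin and 200 uM DTT in 50 mM HEPES pH 7.3, 50 mM NaCl. Resorufin fluorescence (Ex 525/Em 598) read before and after 15 min in the dark.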
Test [20] in a line: Secretion counterscreen for inhibitors of the SERCaMP assay screened against the NCATS CANVASS Library (AID 1347390).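 Further: light from luciferase secreted into medium read as a measure of general secretion.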 Further: potency means the concentration at half of the fitted maximal effect. An outline of the steps: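 Natural products are titrated in an 11-point series up to 77 uM onto SH-SY5Y-GLuc STOP cells for 20 h. Secreted reporter activity is measured as coelenterazine-driven luminescence, with Brefeldin A on each plate.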

Inconclusive results are not listed. The source made the active and inactive calls. The call rests on the fitted dose curve; in most records, active means well fitted curve in the direction sought with a large enough effect; inconclusive means small, poorly fitted or top-dose-only effect, or another doubt; inactive means no such curve, though single readings can be large; an effect the other way counts as inactive or inconclusive.

Nuclear receptor subfamily 1 group I member 3 (Homo sapiens), sequence (Q14994 whole entry, looked up): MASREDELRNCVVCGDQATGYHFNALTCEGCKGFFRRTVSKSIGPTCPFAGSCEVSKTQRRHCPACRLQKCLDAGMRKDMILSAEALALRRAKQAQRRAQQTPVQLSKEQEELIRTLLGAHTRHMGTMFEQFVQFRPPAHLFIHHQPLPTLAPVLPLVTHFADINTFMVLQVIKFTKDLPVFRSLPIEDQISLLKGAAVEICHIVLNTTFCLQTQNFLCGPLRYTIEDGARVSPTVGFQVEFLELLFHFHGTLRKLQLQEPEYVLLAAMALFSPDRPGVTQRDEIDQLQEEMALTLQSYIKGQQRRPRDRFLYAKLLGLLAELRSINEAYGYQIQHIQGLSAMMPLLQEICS

Consider `CC1(C)CC[C@]2(CO)CC[C@]3(C)C(=CCC4[C@@]5(C)CC[C@H](O)C(C)(C)C5CC[C@]43C)C2C1` (some centres undefined), for which the Potency entry in test [1], in test [3], in test [4], in [6], in [7] and in test [8] was “inactive” in each case. Besides, the Potency result in test [9], in [10], in [11], in test [12], in test [14] and in test [15] was “inactive” each time. Besides, the Potency entry in [17], in test [18] and in test [19] was “inactive” each time. Moreover, the call in test [2], in test [5], in test [13] and in [16] was inactive.

`C=C1CCC2C(C)(C(=O)O)CCC(CC/C(C)=C/C(=O)NC(CCC(N)=O)C(=O)O)[C@@]2(C)C1` (some centres undefined): the Potency result in test [1], in test [3], in test [4], in test [6], in [7] and in test [8] was “inactive” each time. The Potency result in test [9], in test [10], in test [11], in test [12], in test [14] and in test [15] was “inactive” each time. The Potency result in test [20], in test [17], in test [18] and in test [19] was “inactive” each time. The compound was called inactive in [2], in [5], in test [13] and in test [16].

On to `O=C(OC[C@H]1O[C@@H](OC(=O)c2cc(O)c(O)c(O)c2)[C@H](OC(=O)c2cc(O)c(O)c(O)c2)[C@@H](OC(=O)c2cc(O)c(O)c(O)c2)[C@@H]1OC(=O)c1cc(O)c(O)c(O)c1)c1cc(O)c(O)c(O)c1`, for which the call in [2], in test [5], in [13] and in test [16] was inactive. For the same compound, the Potency result in test [3], in test [4], in test [8], in test [9], in test [10] and in test [11] was “inactive” each time. In addition, the Potency entry in test [12], in [15] and in test [20] was “inactive” in each case. Further, the Potency is 34 µM (active) in test [18] and 24.1 µM (active) in test [19].

In the case of `CC[C@H](O)CCCCC[C@@H]1NC(=O)[C@H]2CCCCN2C(=O)[C@H]([C@H](C)CC)NC(=O)[C@H](Cc2cn(OC)c3ccccc23)NC1=O`, the Potency was 13.3 µM (active) in test [1] and 6.6 µM (active) in test [17]. Besides, the compound was called inactive in [2], in test [5], in test [13] and in [16]. The Potency result in [3], in test [4], in test [6], in test [7], in [8] and in [12] was “inactive” throughout. Further, the Potency entry in test [15], in [20], in [18] and in test [19] was “inactive” in each case.

Consider `CC(=O)Oc1cc2c(c(OC(C)=O)c1C1CCc3cc(Cl)c(Cl)n31)C(=O)n1c-2cc(Cl)c1Cl` (centres undefined), for which the Potency in test [1] was 13.3 µM (active); in test [7], 23.5 µM (active); in test [10], 13.2 µM (active); in test [17], 9.33 µM (active); in test [18], 42.8 µM (active). Moreover, the result in test [2], in test [5], in [13] and in [16] was inactive. For the same compound, the Potency entry in [3], in test [4], in [6], in test [11] and in test [14] was “inactive” each time.

For the compound `Cc1cc(C)c(O)c(C(=O)CC2CC(=O)NC(=O)C2)c1`, the outcome in test [2], in test [5], in [13] and in test [16] was inactive. Also, the Potency result in test [3], in test [4], in [6], in test [12], in test [15] and in test [19] was “inactive” throughout. Further, the Potency in test [7] was 13.2 µM (active); in test [9], 4.67 µM (active); in test [11], 14.8 µM (active); in test [20], 6.09 µM (active).

For the compound `C/C(=C\[C@H](C)C(=O)C[C@H](O)CC1CC(=O)NC(=O)C1)[C@@H]1OC(=O)CCCC/C=C/C[C@@H](O)[C@@H]1C`, the compound was called inactive in [2], in test [5], in test [13] and in [16]. For the same compound, the Potency entry in [3], in test [4], in test [6], in [8], in test [12] and in test [14] was “inactive” throughout. Also, the Potency entry in test [17] and in test [19] was “inactive” throughout. In addition, the Potency in [7] is 14.8 µM (active); in test [9] it was 8.31 µM (active); in test [11], 13.2 µM (active); in test [20], 12.2 µM (active).
